# Reference: PubChem BioAssay AID651597 (National Center for Advancing Translational Sciences (NCATS), 2012)
# In all, about 1,100 compounds went through this assay and about 390 (35%) were called active. Inconclusive results (about 30%) are left out. The list shows a part of the results. Values without a mark were called inactive. Calls follow the shape of the dose curve; as a rule, active = well fitted inhibition curve with a large enough effect; inconclusive = small, poorly fitted or top-dose-only effect; inactive = flat fitted curve, though single readings scatter.
# Target: Luciferin 4-monooxygenase (Photinus pyralis) (UniProt P08659)
# Assay: qHTS of Nrf2 Activators: Hit Validation in Secondary FLuc Assay; also: nearly all actives have a fitted effect of over 65% in size
# Conditions: firefly luciferase inhibition counter-screen, luminescence; series mostly up to 57.5 µM; activity, negative = inhibition: at the top concentration
# How it was run: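 Counter-screen on purified firefly luciferase with ATP and D-luciferin at Km concentrations; compounds flagged if they inhibit the enzyme, indicating possible reporter stabilization rather than ARE activation.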
# % is scaled to controls: 0 for no effect and ±100 for the full control effect; potency is read from the fitted curve at half-maximal effect.
SMILES,"activity, negative = inhibition [%]",Potency
Clc1cc(Cl)cc(Nc2ncnc(-n3cccc3)n2)c1,-29,
COc1ccccc1C(=O)O/N=C(\N)c1ccc(Cl)cc1,,3.38 µM (active)
NC(=O)c1nc(Nc2ccccc2)sc1NC(=O)c1ccccc1Br,-28.1,
O=C1CC(C(=O)Nc2ccc(Cl)c(Cl)c2)S/C(=N\N=C\c2ccco2)N1 (stereo not given),-21.8,
c1ccc(-c2nc3c4ccccc4ccn3c2Cc2ccsc2)cc1,,1.51 µM (active)
O=C(Nc1nnc(-c2cccs2)s1)C1CC1,-26.1,
CC(C)=NNc1cnnc2ccc([N+](=O)[O-])cc12,,10.7 µM (active)
O=[N+]([O-])c1ccccc1/C=C/C=N/n1c(-c2ccco2)n[nH]c1=S,,7.57 µM (active)
O=C1Nc2cccnc2N(C(=O)CCl)c2ccccc21,-2.21,
Cc1cc(NC(=S)NC(=O)c2ccco2)c2ccccc2n1,-24.9,
CCN(C(=O)Cn1nnc2sc(-c3ccccc3)cc2c1=O)c1cccc(C)c1,,12 µM (active)
COC(=O)c1ccsc1NC(=O)CSc1nnnn1Cc1ccccc1,-14.3,
Brc1ccc(C2=CC(c3ccco3)n3nnnc3N2)cc1 (stereo not given),-8.07,
COc1ccc(Sc2cnn(-c3ccccc3)c(=O)c2Cl)cc1,-21,
Cn1c(CC2C(=O)Nc3ccc(Br)cc32)nc2ccccc2c1=O (stereo not given),-7.26,
O=[N+]([O-])c1ccc(/C=N/Nc2ccc3ccccc3c2)o1,,1.69 µM (active)
O=[N+]([O-])c1cccc2ccc(/C=C/c3ccc(F)cc3)nc12,,2.39 µM (active)
O=C(Nc1cccn2ncnc12)c1cccc(C(F)(F)F)c1,-23.6,
Cc1cc(C)c(C#N)c(SCC(=O)c2ccccc2)n1,-6.37,
CN1CCCC1CCNc1ccc2c(=O)c3ccccc3oc2c1 (stereo not given),,6.75 µM (active)
CC(C)(C)SCCNC(=O)/C=C/c1cccc([N+](=O)[O-])c1,-23.6,
COC(=O)C1=C(C)N(c2ccc(Br)cc2)C(=O)/C1=C\c1ccco1,-25.3,
COc1ccc(Cl)cc1NC(=O)c1ccco1,0.501,
COc1ccc(Cl)cc1NC(=O)c1cc(C)no1,5.19,
O=C(Nc1cccc([N+](=O)[O-])c1)Nc1cccs1,,10.7 µM (active)
COc1ccccc1NC(=O)c1nc(S(=O)(=O)Cc2ccccc2)ncc1Cl,,2.69 µM (active)
O=C(COc1cccnc1[N+](=O)[O-])Nc1cccc2ccccc12,2.44,
Cc1ccc(C(=O)/C=C/c2ccc(-c3ccccc3[N+](=O)[O-])o2)cc1,,2.69 µM (active)

SMILES,"activity, negative = inhibition [%]",Potency
Cc1nc(/N=C(\N)NC(=O)c2ccccc2)nc2ccccc12,,3.79 µM (active)
c1ccc2c(-c3nc4ncccc4o3)cccc2c1,,13.5 µM (active)
Clc1cccc(Cc2c(-c3ccccc3)nc3c4ccccc4ccn23)c1,,6.01 µM (active)
COc1cc2c(cc1Cl)/C(=C\CCN(C)C)c1ccccc1S2,-23.3,
N#Cc1sc2nc(-c3ccccc3)cc(C(F)(F)F)c2c1N,-16.1,
COc1cc(C=C(c2nc3ccccc3s2)c2nc3ccccc3s2)ccc1O,,12 µM (active)
COc1ccc(Cc2c(-c3ccccc3)nc3c4ccccc4ccn23)c(C)c1,,3.01 µM (active)
O=C(Nc1nnc(-c2cccs2)s1)c1cccc(F)c1,,2.39 µM (active)
Cc1sc2ncnc(Sc3nnnn3-c3ccccc3)c2c1C,-19.4,
C/C(=N\NC(=S)Nc1cccc(C)c1)c1ccco1,,7.57 µM (active)
N#Cc1nc(-c2ccc(F)cc2)oc1NCc1ccco1,-27.6,
O=C(Nc1cccc(/C=C/c2ccccn2)c1)c1ccc(-n2cncn2)cc1,,2.13 µM (active)
N#CC(C(=O)NCc1ccco1)c1nc2ccccc2nc1N1CCOCC1 (stereo not given),-12.9,
CC(C)c1ccc(NC(=O)c2sccc2-n2cccc2)cc1,,10.7 µM (active)
FC(F)(F)c1ccccc1Cc1c(-c2ccccc2)nc2c3ccccc3ccn12,,5.36 µM (active)
CN1CCN(C(=O)/C=C/c2ccc([N+](=O)[O-])o2)CC1,-3.66,
COc1ccc(-c2cc3ccccc3oc2=O)cc1NC(=O)c1ccc([N+](=O)[O-])o1,-25.2,
Oc1ccccc1Nc1nc2ccccc2n2nnnc12,,10.7 µM (active)
O=C1c2cccc3cccc(c23)C(=O)N1Cc1ccco1,-1.75,
Oc1ccc(Br)cc1-c1cc(-c2ccco2)[nH]n1,,16.9 µM (active)
O=C(NC(=S)Nc1cnc2ccccc2c1)c1ccccc1,,3.38 µM (active)
CN1CCN(c2sc(S(C)(=O)=O)nc2S(=O)(=O)c2ccc(Cl)cc2)CC1,-0.708,
CC(C)(C)/C(O)=C/c1nc2cc(Cl)ccc2oc1=O,3.24,
O=C(Nc1cnc2ccccc2c1)c1ccco1,,1.35 µM (active)
Cc1ccc([N+](=O)[O-])cc1NC(=O)c1ccccc1,5.55,
CC(C)OC(=O)c1cn(-c2ccccc2)nc1-c1ccco1,,6.75 µM (active)
S=c1[nH]nc(COc2ccccc2)n1/N=C/C(Cl)=C/c1ccccc1,,19 µM (active)
